Measurements: PubChem BioAssay (NCI)
This is part of a sample that, as a whole, favours compounds with a hit. Of some 83,000 tested, about 20% had one in any assay.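 Percent growth is the endpoint: 0 to 100 indicates growth inhibition (40 means 60% inhibition), 0 means no net growth, and negative values indicate cell death.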 Activity calls are given as the source filed them.

Test system: HCC-2998 colon
Test: NCI-60 one-dose screen, 48 h (100 = growth as untreated, 0 = no growth, -100 = all killed)
Conditions: 10 µM unless noted
Protocol: Growth inhibition of the HCC-2998 human tumor cell line is measured as a screen for anti-cancer activity. Cells are grown in 96 well plates and exposed to the test compound for 48 hours. Compounds are tested at a single concentration, which is 10^-5 M for most compounds. The reported endpoint is percent growth (GI% or GIPRCNT), where numbers from 0 - 100% represent growth inhibition, and numbers from -100% - 0 represent cell death. For example, a value of 40 represents 60% growth inhibition. A value of 0 means no net growth occurred over the course of the experiment. A value of -40 indicates 40% of cells at the beginning of the experiment died by the end of the experiment. A value of -100 means all cells are dead at the end of the experiment.
NCI-60 Human Tumor Cell Lines Screen was performed using the standard one-dose NCI protocol, which is described in more detail at https://dtp.cancer.gov/discovery_development/nci-60/default.htm.
Compounds with GIPRCNT values below 10 were considered active. Activity score was based on GIPRCNT using the following formula: […]
Score is 0 for GIPRCNT values of 100 or above, 50 for GIPRCNT values of 0, and 100 for GIPRCNT values of -100.

Structure (SMILES) | growth
COc1ccc(C(=O)/C=C/c2cc3c(cc2Br)OCO3)cc1S(N)(=O)=O | -53.8% (active)
CC1=C(C#N)C2=NNCC(c3ccccc3)=NN2C(c2ccccc2)=C1 | 118% (inactive)
Cc1ccc(C(SCCNCc2cc(N(C)C)ccn2)(c2ccccc2)c2ccccc2)cc1 | -93.8% (active)
O=c1c2ccccc2nc(-c2ccccc2)n1/N=C/c1ccc2ccccc2c1 | 57.5% (inactive)
CC(=O)c1cc(C(=O)c2ccccc2)n2c1ccc1ccccc12 | 121% (inactive)
CCCCCCCCc1ccc(C(=O)Nc2cccc(P(=O)(O)O)c2)cc1 | 114% (inactive)
O=C(/C=C/c1ccc(-c2ccccc2)cc1)c1nc2ccccc2n1Cc1ccc(F)cc1 | 31.5% (inactive)
Cc1ccccc1[C@H]1C(C(=O)c2ccc(Cl)cc2)C2(N[C@@H]1c1ccccc1)C(=O)Nc1ccccc12 (stereo not given in full) | -41.1% (active)
Cc1sc(C(NC(=O)OCCn2c([N+](=O)[O-])cnc2C)C(F)(F)Cl)nc1-c1ccc(OC(F)(F)F)cc1 (stereo not given) | -96.6% (active)
Cc1ccc(C(=O)CSc2nc3ccc(F)cc3c(=O)n2-c2ccc(Cl)cc2)cc1 | 81.3% (inactive)
CC(=O)Nc1ccc(-c2nc3cc(-c4ccc(O)cc4)ccc3n2C)cc1 | 58.9% (inactive)
COc1ccc(NC(=O)[C@H](CO)NC(=O)OC(C)(C)C)cc1C(=O)Nc1cccc(C2CC(=O)c3c(cc(OC)c(OC)c3OC)O2)c1 (stereo not given in full) | 83% (inactive)
COc1cc2oc(-c3cccc(C(=O)Nc4ccc(Cl)cc4)c3)cc(=O)c2c(OCCNC(=O)[C@@H](N)CCC(=O)O)c1OC | 115% (inactive)
Cc1ccc(-c2nc(C#N)c(S(=O)(=O)N3CCN(S(=O)(=O)c4ccccc4)CC3)o2)cc1 | 56.2% (inactive)
COc1ccc(-c2ccc(SCC(=O)NCCc3ccc(S(N)(=O)=O)cc3)nn2)cc1 | 94.9% (inactive)
Cc1ccc([C@H]2C(C(=O)c3ccc(Cl)cc3)C3(N[C@@H]2c2ccccc2)C(=O)Nc2ccc(Br)cc23)cc1 (stereo not given in full) | 25.7% (inactive)
CSc1ccccc1NC(=O)c1ccc2nnn(/C(C#N)=C/c3ccccn3)c2c1 | -97.8% (active)
Nc1nnc(-c2c[nH]c3ccc(Br)cc23)c(-c2c[nH]c3ncc(Br)cc23)n1 | 48.5% (inactive)
Cc1cc(C)cc(C(=O)Nc2cccc(-c3cn(-c4ccc(S(N)(=O)=O)cc4)nn3)c2)c1 | 49.9% (inactive)
CCCCOc1ccc(NC(=O)c2sc3nc(C)ccc3c2N)cc1 | 21.2% (inactive)

Structure (SMILES) | growth
Cn1cc(-c2nc(N)nnc2-c2c[nH]c3ccc(Br)cc23)c2cccnc21 | 77% (inactive)
O=C1Nc2cc(Cl)ccc2/C1=C/c1cccc(OCc2ccccn2)c1 | 28.9% (inactive)
COc1c(F)ccc(C(=O)Nc2ccc3nc(NC(=O)C4CCCN(S(=O)(=O)c5cccc(Br)c5)C4)sc3c2)c1F (stereo not given) | 125% (inactive)
CC1=C(C(=O)c2ccccc2)C(c2ccc(-n3cncn3)cc2)n2c(nc3ccccc32)N1 (stereo not given) | 109% (inactive)
Cn1cc(-c2cc(N)n3nc(-c4cn(C)c5ccccc45)cc3n2)c2cc(Br)ccc21 | -70.2% (active)
CCCCSc1nc(Nc2ccc(C(C)=O)cc2)c(C#N)c(-c2ccc(OC)cc2)n1 | 98.4% (inactive)
CCOC(=O)/C=C/c1cccc2c1C(=O)NC(C)(c1cc3cc(Br)ccc3oc1=O)N2 (stereo not given) | 68.8% (inactive)
CCOC(=O)c1ccc(Nc2nc(NN)nc(-c3ccc(OC)cc3)c2C#N)cc1 | 81% (inactive)
CCS(=O)(=O)N1CCCC(C(=O)Nc2nc3ccc(NC(=O)c4ccc(F)c(OC)c4F)cc3s2)C1 (stereo not given) | 86.9% (inactive)
COc1ccc(-c2nc3cc(C)ccc3n2CC(=O)N=Nc2c(O)[nH]c3ccc(Cl)cc23)cc1 | -1.72% (active)
O=C(O)Cn1c(O)c(/C=C2/C=c3cc4c(cc3=NC2=O)OCCO4)sc1=S | 109% (inactive)
COc1ccc(-c2nc3cc(C)ccc3n2CC(=O)N=Nc2c(O)[nH]c3ccc(Br)cc23)cc1 | 22.7% (inactive)
COc1cccc(/C=C/c2nc3ccccc3c(=O)n2CC(=O)Nc2ccc(Cl)cc2)c1 | 91% (inactive)
COc1cc2c(c(OC)c1OC)C(=O)CC(c1cccc(NC(=O)c3cc(NC(=O)[C@H](CO)NC(=O)OC(C)(C)C)ccc3Cl)c1)O2 (stereo not given in full) | 73% (inactive)
O=C(N/N=C/c1ccc(-c2ccc(O)cc2)s1)c1[nH]c2ccc(Br)cc2c1-c1ccccc1 | 7.81% (active)
COc1ccc(/C=C/c2nc3ccccc3nc2Nc2cccc(C)c2)cc1 | 116% (inactive)
CN(C)CCCNC(=O)c1cc(NC(=O)c2cc(NC(=O)c3ccc(C#Cc4ccccc4)cc3)cn2C)cn1C | -90.7% (active)
CC(C)c1sc(NC(=O)c2cc(NC(=O)c3cc(NC(=O)c4cscn4)cn3C)cn2C)nc1C(=O)NCCCN(C)C | -74.9% (active)
Cc1ccc(C(=O)NN2C(=O)/C(=C/C=C/c3ccc([N+](=O)[O-])o3)SC2=S)cc1 | -90% (active)
COc1cc2c(c(OC)c1OC)C(=O)CC(c1cccc(NC(=O)c3cc(NC(=O)[C@H](C)N)ccc3Cl)c1)O2 (stereo not given in full) | 81% (inactive)
